The text below walks through data of PubChem BioAssay (NCATS).

Several values for one entry are separate records, joined by “and”; a condition that tells them apart may be missing. Identical values can stand only once. Records with an inconclusive call do not appear. A call without a number means that no potency is given here. Activity calls are given as the source filed them. Calls come from the whole dose curve; as a rule, active = well fitted cell-killing curve with a large enough effect; inconclusive = small, poorly fitted or top-dose-only effect, or effect the other way; inactive = no such curve, though single readings can be large or run the other way.
Potency is the fitted concentration of half-maximal effect.

One assay in a line: Viability qHTS for spleen associated tyrosine kinase inhibitor (SYKi) naive MV4-11 cells (AID 1963823). Note: nearly all actives have a fitted effect of over 40% in size. Conditions: MV4-11 AML viability, CellTiter-Glo luminescence, 72 h; series mostly up to 45 µM. The essentials: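 SYK inhibitor-naive MV4-11 cells, 500 per well, exposed to compounds for 72 hr at 37 C, 5% CO2. Viability read as CellTiter-Glo luminescence after 10 min at room temperature.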
With `CN1C(=O)NC(=O)C(C)(C2=CCCCC2)C1=O` (stereo not drawn), the Potency entry is “inactive”.
Take `C=CCC1(C(C)CC)C(=O)NC(=O)NC1=O` (stereo not drawn): the Potency result was “inactive”.
The same measure, in the same setting: the value for `C[C@]12CC[C@H]3[C@@H](CC[C@@]45O[C@@H]4C(O)=C(C#N)C[C@]35C)[C@@H]1CC[C@@H]2O` was 10.5 µM (active); that for `CC(C)(C)c1ccc(O)cc1` was “inactive”.
On the same count and under the same terms, the result for `Oc1cc(Cl)ccc1Oc1ccc(Cl)cc1Cl` reads 19.7 µM (active); that for `CN1C(=O)CN=C(c2ccccc2)c2cc([N+](=O)[O-])ccc21`, “inactive”; that for `COc1cc2c(cc1F)C(c1ccccc1Cl)=Nc1c(n[nH]c1C)N2`, 0.517 µM (active).
`COc1ccc2c(c1OC)C(=O)O[C@H]2[C@@H]1c2cc3c(cc2CCN1C)OCO3`: the Potency result is “inactive”.
Same read-out and setting: the value for `COc1cc(C[C@@H](C)N)c(OC)cc1C` was “inactive”.
Still for that read-out and setting: the result for `CCOC(=O)CC(SP(=S)(OC)OC)C(=O)OCC` (stereo not drawn) reads “inactive”.
Consider `CC(C)C(Br)C(=O)NC(N)=O` (stereo not drawn), for which the Potency result was “inactive”.
On the same count and under the same terms, the result for `C/C=C(/C)C(=O)O[C@H]1C(C)=C2[C@H]([C@@H]1OC(=O)CCCCCCC)[C@@](C)(OC(C)=O)C[C@H](OC(=O)CCC)[C@@]1(O)[C@H]2OC(=O)[C@@]1(C)O` reads 25.9 nM (active) and 20.9 nM (active); that for `Oc1ccc(Cl)cc1Cc1ccccc1`, 24.6 µM (active); that for `Clc1ccc(COC(Cn2ccnc2)c2ccc(Cl)cc2Cl)cc1` (stereo not drawn), 8.33 µM (active).
Still for that read-out and setting: the result for `NCCc1cc(O)c(O)cc1O` reads “inactive”; that for `COc1ccc(C(=O)N2CCCC2=O)cc1`, “inactive”; that for `CN1[C@H]2CC(O)C[C@H]1[C@H]1O[C@H]12` (stereo partly drawn), “inactive”.
For the compound `CC(=O)C1CCOC1=O` (stereo not drawn), the Potency result is “inactive”.
Still for that read-out and setting: the result for `CC(C)=CC1C(C(=O)OCN2C(=O)C3=C(CCCC3)C2=O)C1(C)C` (stereo not drawn) reads “inactive”; that for `CCOC(=O)NC(O)C(Cl)(Cl)Cl` (stereo not drawn), “inactive”.
In the case of `CC[N+](CC)(CC)CC`, the Potency entry is “inactive”.
Still for that read-out and setting: the value for `COc1ccc(OC)c(CC(C)N)c1` (stereo not drawn) was “inactive”; that for `COC(=O)C1=CCCN(C)C1` was “inactive”.
Same read-out and setting: the result for `Nc1ccccc1` reads “inactive”; that for `CCC1(c2ccccc2)CCC(=O)NC1=O` (stereo not drawn), 21.1 µM (active).
The same measure, in the same setting: the result for `CC(C)NCC(O)c1ccc(N)c(C#N)c1` (stereo not drawn) reads “inactive”.
Take `Cc1[nH]ncc1-c1cc2nc([C@@H]3CC4CCN3CC4)[nH]c(=O)c2s1`: the Potency was 3.32 µM (active).
In the case of `Clc1ccc(CCC(Cn2ccnc2)Sc2c(Cl)cccc2Cl)cc1` (stereo not drawn), the Potency was 18.6 µM (active).
On the same count and under the same terms, the value for `CCCCCCCCCCCC[N+](C)(C)CCOc1ccccc1` was 2.66 µM (active); that for `CO/C=C(/C(=O)OC)c1ccccc1Oc1cc(Oc2ccccc2C#N)ncn1` was 13.7 µM (active).
On the same count and under the same terms, the result for `C/C(=C\c1csc(C)n1)[C@@H]1C[C@@H]2O[C@@H]2CCC[C@H](C)[C@H](O)[C@@H](C)C(=O)C(C)(C)[C@@H](O)CC(=O)O1` reads 0.0052 µM (active); that for `CCC1(c2ccccc2)C(=O)N(COC)C(=O)N(COC)C1=O`, “inactive”; that for `COc1cc(CC(C)N)cc(OC)c1OC` (stereo not drawn), “inactive”.
Still for that read-out and setting: the result for `COP(=S)(OC)Oc1ccc(SC)c(C)c1` reads “inactive”.
For the compound `CCCN(CCC)c1c([N+](=O)[O-])cc(S(N)(=O)=O)cc1[N+](=O)[O-]`, the Potency was 21.7 µM (active).
As for `C=CCN1CC[C@]23CCCC[C@H]2[C@H]1Cc1ccc(O)cc13`, the Potency entry was “inactive”.
Turning to `CCO[C@H]1O[C@@H]2OC3(C)CC[C@H]4[C@H](C)CC[C@@H]([C@H]1C)[C@@]24OO3`, the Potency is 4.22 µM (active).
The same measure, in the same setting: the result for `COc1cc(N)c(Cl)cc1C(=O)NC1CN2CCC1CC2` (stereo not drawn) reads “inactive”; that for `O=C(O)COc1ccccc1`, “inactive”.

The next assay can be described thus: Viability qHTS for spleen associated tyrosine kinase inhibitor (SYKi) drug resistant MV4-11 cells (AID 1963824). Note: nearly all actives have a fitted effect of over 35% in size. Conditions: SYKi-resistant MV4-11 viability, CellTiter-Glo, 72 h; series mostly up to 45 µM. The essentials: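 SYK-inhibitor-resistant MV4-11 AML cells were seeded at 500 per well onto compound and cultured 72 hours (37 °C, 5% CO2). CellTiter-Glo was then added, and after 10 min at room temperature, luminescence gave viability.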
A general note: qHTS replaces the single test concentration by a dilution series.
Consider `CN1C(=O)NC(=O)C(C)(C2=CCCCC2)C1=O` (stereo not drawn), for which the Potency result is “inactive”.
On the same count and under the same terms, the result for `C=CCC1(C(C)CC)C(=O)NC(=O)NC1=O` (stereo not drawn) reads “inactive”.
On to `C[C@]12CC[C@H]3[C@@H](CC[C@@]45O[C@@H]4C(O)=C(C#N)C[C@]35C)[C@@H]1CC[C@@H]2O`, for which the Potency was 6.61 µM (active).
The same measure, in the same setting: the value for `CC(C)(C)c1ccc(O)cc1` was “inactive”.
Regarding `Oc1cc(Cl)ccc1Oc1ccc(Cl)cc1Cl`, the Potency is 7.85 µM (active) and 16.8 µM (active).
In the case of `CN1C(=O)CN=C(c2ccccc2)c2cc([N+](=O)[O-])ccc21`, the Potency result was “inactive”.
Same read-out and setting: the result for `COc1cc2c(cc1F)C(c1ccccc1Cl)=Nc1c(n[nH]c1C)N2` reads 1.48 µM (active); that for `COc1ccc2c(c1OC)C(=O)O[C@H]2[C@@H]1c2cc3c(cc2CCN1C)OCO3`, “inactive”.
As for `COc1cc(C[C@@H](C)N)c(OC)cc1C`, the Potency result was “inactive”.
As for `CCOC(=O)CC(SP(=S)(OC)OC)C(=O)OCC` (stereo not drawn), the Potency entry was “inactive”.
On to `CC(C)C(Br)C(=O)NC(N)=O` (stereo not drawn), for which the Potency result was “inactive”.
Still for that read-out and setting: the result for `C/C=C(/C)C(=O)O[C@H]1C(C)=C2[C@H]([C@@H]1OC(=O)CCCCCCC)[C@@](C)(OC(C)=O)C[C@H](OC(=O)CCC)[C@@]1(O)[C@H]2OC(=O)[C@@]1(C)O` reads 18.4 nM (active) and 3.7 nM (active); that for `Oc1ccc(Cl)cc1Cc1ccccc1`, 24.6 µM (active).
The same measure, in the same setting: the result for `Clc1ccc(COC(Cn2ccnc2)c2ccc(Cl)cc2Cl)cc1` (stereo not drawn) reads 8.33 µM (active).
`NCCc1cc(O)c(O)cc1O`: the Potency result is “inactive”.
On the same count and under the same terms, the value for `COc1ccc(C(=O)N2CCCC2=O)cc1` was “inactive”; that for `CN1[C@H]2CC(O)C[C@H]1[C@H]1O[C@H]12` (stereo partly drawn) was “inactive”; that for `CC(=O)C1CCOC1=O` (stereo not drawn) was “inactive”.
Same read-out and setting: the result for `CC(C)=CC1C(C(=O)OCN2C(=O)C3=C(CCCC3)C2=O)C1(C)C` (stereo not drawn) reads “inactive”; that for `CCOC(=O)NC(O)C(Cl)(Cl)Cl` (stereo not drawn), “inactive”.
For the compound `CC[N+](CC)(CC)CC`, the Potency entry was “inactive”.
As to `COc1ccc(OC)c(CC(C)N)c1` (stereo not drawn), the Potency entry was “inactive”.
Same read-out and setting: the value for `COC(=O)C1=CCCN(C)C1` was “inactive”.
The same measure, in the same setting: the result for `Nc1ccccc1` reads “inactive”; that for `CCC1(c2ccccc2)CCC(=O)NC1=O` (stereo not drawn), 13.3 µM (active).
Consider `CC(C)NCC(O)c1ccc(N)c(C#N)c1` (stereo not drawn), for which the Potency result was “inactive”.
Same read-out and setting: the result for `Cc1[nH]ncc1-c1cc2nc([C@@H]3CC4CCN3CC4)[nH]c(=O)c2s1` reads 4.17 µM (active).
Still for that read-out and setting: the value for `Clc1ccc(CCC(Cn2ccnc2)Sc2c(Cl)cccc2Cl)cc1` (stereo not drawn) was 11.9 µM (active) and 18.6 µM (active); that for `CCCCCCCCCCCC[N+](C)(C)CCOc1ccccc1` was 2.66 µM (active).
Same read-out and setting: the value for `CO/C=C(/C(=O)OC)c1ccccc1Oc1cc(Oc2ccccc2C#N)ncn1` was 8.63 µM (active); that for `C/C(=C\c1csc(C)n1)[C@@H]1C[C@@H]2O[C@@H]2CCC[C@H](C)[C@H](O)[C@@H](C)C(=O)C(C)(C)[C@@H](O)CC(=O)O1` was 0.0058 µM (active).
As for `CCC1(c2ccccc2)C(=O)N(COC)C(=O)N(COC)C1=O`, the Potency entry is “inactive”.
Still for that read-out and setting: the value for `COc1cc(CC(C)N)cc(OC)c1OC` (stereo not drawn) was “inactive”; that for `COP(=S)(OC)Oc1ccc(SC)c(C)c1` was “inactive”.
The same measure, in the same setting: the result for `CCCN(CCC)c1c([N+](=O)[O-])cc(S(N)(=O)=O)cc1[N+](=O)[O-]` reads 21.7 µM (active); that for `C=CCN1CC[C@]23CCCC[C@H]2[C@H]1Cc1ccc(O)cc13`, “inactive”.
On the same count and under the same terms, the result for `CCO[C@H]1O[C@@H]2OC3(C)CC[C@H]4[C@H](C)CC[C@@H]([C@H]1C)[C@@]24OO3` reads 2.99 µM (active); that for `COc1cc(N)c(Cl)cc1C(=O)NC1CN2CCC1CC2` (stereo not drawn), “inactive”; that for `O=C(O)COc1ccccc1`, “inactive”.
